Compound activity from PubChem BioAssay.
PI5P4Ka inh – PI5P4K alpha (human) kinase inhibition. P48426. PI5P4Kalpha enzyme, ADP-Glo luminescence, 60 min; hits give low values. max response, %. 330,000 compounds, 1.2% hits; active means max response of -50% or lower; inconclusive means between -30% and -50%; inactive means -30% or higher; further: value at the top dose of about 77 µM; on the % scale 0 is the no-effect control and ±100 the full control effect
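ADP-Glo luminescence end-point read after a 60 min room-temperature kinase reaction of PI5P4Kalpha plus substrate, initiated with ATP at 5 microM final. Buffer: 0.038 M HEPES pH 7.4, EGTA, 0.1% CHAPS, 5% DMSO.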
HP1b binding inh – inhibitors of HP1-beta chromodomain binding to methylated histone tails; P83916; AlphaScreen HP1-beta / biotin-H3K9me3 peptide binding; Potency, µM (series often up to 114 µM), for inactives: top-dose activity change, negative = inhibition, most hits filed as inhibitors; 390,000 compounds, 0.56% hits; AID 540317; further: potency means the concentration at half of the fitted maximal effect; nearly all actives have a fitted effect of over 70% in size
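AlphaScreen: HP1-beta (50 nM) preformed 30 min with biotin-H3(1-18)K9me3 peptide (50 nM) in PBS pH 7.4, 0.01% Tween-20. Compound added for 30 min at RT, then streptavidin donor/nickel chelate acceptor beads (10 ug/mL) for 30 min.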
BAZ2B inh – inhibitors of human BAZ2B bromodomain. Q9UIF8. AlphaScreen BAZ2B-H3K14Ac peptide displacement. Potency, µM (titrated, usually from 114 µM), for the others: top-dose activity change, negative = inhibition, actives largely listed as inhibitors. 360,000 compounds, 4.4% hits. AID 504333; further: potency means the concentration at half of the fitted maximal effect; on the % scale 0 is the no-effect control and ±100 the full control effect; nearly all actives have a fitted effect of over 60% in size
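BAZ2B 50 nM plus b-H3(5-23)K14Ac 50 nM, PBS pH 7.4/0.01% Tween-20, 30 min RT; compound added (max 110 uM), 30 min RT; streptavidin donor/Ni-chelate acceptor beads 10 ug/mL final, 20 min dark; AlphaScreen read.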
G9a inh – blocks human histone lysine methyltransferase G9a. Potency, µM (top dose mostly 102 µM), without a hit: at the top dose activity, negative = inhibition, most hits filed as inhibitors. G9a H3K9 monomethylation, AlphaScreen, 2 h. Q96KQ7. 350,000 compounds, 8.8% hits; further: potency means the concentration at half of the fitted maximal effect; on the % scale 0 is the no-effect control and ±100 the full control effect; nearly all actives have a fitted effect of over 75% in size
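Signal arises when biotinylated H3K9 peptide, once monomethylated, bridges streptavidin donor and antibody-captured acceptor beads. Enzyme at 20 nM was preincubated 15 min with test compounds; peptide 500 nM and SAM 20 uM then reacted for 2 h.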
PLK1 PBD inh – inhibitors of human PLK1 polo-box domain binding | Potency, µM, without a hit: max response, negative = inhibition, most hits filed as inhibitors | Plk1 PBD binding of FITC phosphopeptide, fluorescence polarization | 360,000 compounds, 2.8% hits | AID 720504; further: potency means the concentration at half of the fitted maximal effect; series mostly up to about 57 µM; on the % scale 0 is the no-effect control and ±100 the full control effect; nearly all actives have a fitted effect of over 65% in size
JMJD2A Tudor – blocks the human JMJD2A Tudor domain | 390,000 compounds, 4.4% hits | AlphaScreen JMJD2A-Tudor / H3K4me3 peptide binding | O75164 | Potency, µM (highest dose often 114 µM), without a hit: at the top dose activity change, negative = inhibition, actives largely listed as inhibitors; further: potency means the concentration at half of the fitted maximal effect; on the % scale 0 is the no-effect control and ±100 the full control effect; nearly all actives have a fitted effect of over 50% in size
An asterisk follows results filed as active; u = inconclusive; x = no result shown; ! = not confirmed by another sample; [ ] = remark or other dose. Rows were chosen to be rich in hits. Some 12% of all compounds tested hit in one or more screens of this group. Unless noted, the call rests on the fitted dose curve; in most records, active means well fitted curve in the direction sought with a large enough effect; inconclusive means small, poorly fitted or top-dose-only effect, or another doubt; inactive means no such curve, though single readings can be large; an effect the other way counts as inactive or inconclusive.

SMILES | PI5P4Ka inh | HP1b binding inh | BAZ2B inh | G9a inh | PLK1 PBD inh | JMJD2A Tudor
COc1ccccc1NC(=S)NNC(=O)c1nn(C)c(C)c1Br | -7 | -2% | -2% | 11µM* | -3% | -20%
Cc1nnc(-c2ccccc2)c(=O)n1/N=C/c1c(O)ccc2ccccc12 | 7 | 3% | 25µM* | u | -1% | 56µM*
O=C(O)[C@H](Cc1ccccc1)NC(=O)N1CCC(Cc2ccccc2)CC1 | -4 | 1%[57 µM] | -15% | 14µM* | 0% | -3%
CCCCN(C)CC(O)Cn1cc(/C=C/C(=O)c2ccc(OCC)cc2)c2ccccc21 (stereo unspecified) | x | u | u | 50µM*! | x | 50µM*
Cn1c(=O)c2c(nc(CN3CCN(C(=O)c4ccco4)CC3)n2Cc2ccccc2)n(C)c1=O | 4 | 9% | 12% | u | -10% | -13%
CCc1ccc(S(=O)(=O)c2nnn(-c3cccc(C)c3)c2N)cc1 | x | 34% | 5% | 4%[59 µM] | x | 0%
Nc1cc(=O)[nH]c(SCc2cccc3ccccc23)n1 | -9 | 31% | -5% | 24% | 0% | -19%
O=C(Cc1cc(=O)oc2cc(O)ccc12)NC(Cc1ccc(Cl)cc1)C(=O)O (stereo unspecified) | -25 | 9% | 3% | -4% | 30µM* | u
Cc1ccc(C)c(NCC(O)c2ccccc2)c1 (stereo unspecified) | 1 | 3% | -33% | 71µM* | 3% | -16%
CCOC(=O)N1CCN(C(=O)CNC2CCCCCCC2)CC1 | 3 | 29% | 50µM* | 32µM* | -4% | 32µM*
Cc1c(C)n(Cc2ccc(Cl)cc2)c2ccc(C(=O)NCCN3CCOCC3)cc12 | 3 | -8% | 45µM* | u | -6% | u
CC(C)C(=O)N1CCC1(C)C(=O)Nc1cc(-c2ccccc2)nn1C (stereo unspecified) | -5 | x | x | x | -11% | x
O=C(CN1CCCC1)Nc1ccc(F)cc1 | 5 | 26% | -29% | x | -8% | -10%
O=C(N/N=C1/C(=O)c2cccc3cccc1c23)c1ccc(Cl)cc1 | -20 | -9% | 50µM* | u | u | 35µM*
COc1ccc(-n2c(=O)c3sc4ccccc4c3n(Cc3ccccc3)c2=O)cc1 | x | 16% | -8% | -29%[59 µM] | x | -21%
O=[N+]([O-])c1ccc2nc(NCCCO)nc(-c3ccccc3)c2c1 | -11 | u | -4% | 0%[59 µM] | 21µM* | u
COc1ccc(-n2c(CCc3ccccc3)nnc2SCC(=O)c2ccccc2)cc1 | u | 0% | -37% | 8.9µM* | -3% | -35%
N#C/C(=N\Nc1ccc(Cl)cc1)C(=O)c1ccccc1 | -5 | u | 50µM* | u | u | 45µM*
S=c1[nH]nc(COc2ccccc2)n1/N=C/c1ccc(Cl)cc1Cl | 4 | 2% | 4% | u | u | -14%
CCCS(=O)(=O)c1c(S(=O)(=O)CCC)c2c(N)cccn2c1C(=O)c1ccc(F)cc1 | 0 | 23% | u | u | -20% | u
C=CCNc1nc(-c2sc(NC(C)=O)nc2C)cs1 | x | 2% | -33% | 18µM* | -21% | -30%
COc1cccc2sc(NNC(=O)C3=COCCO3)nc12 | 9 | 36% | 4% | 13µM* | -17% | -21%
Nc1cc(C(F)(F)F)ccc1NCCc1ccccn1 | 3 | u | u | -18% | -7% | u
Cc1ccc(NCCN(C)C)c2c(=O)c3cc(O)ccc3sc12 | 3 | u | x | x | 6% | 40µM*
N#Cc1ccc(C(=O)NC2CCCc3ccccc32)cc1 (stereo unspecified) | 3 | 48% | 4% | 50µM* | -6% | 7%
SMILES | PI5P4Ka inh | HP1b binding inh | BAZ2B inh | G9a inh | PLK1 PBD inh | JMJD2A Tudor
CCOc1ccc(OCC)c(NC(=O)CN2CCN(CC)CC2)c1 | -7 | u | u | 20µM* | 5% | 0.89µM*
COc1ccc(NC(=O)c2sc3nc(C)c(C(=O)Nc4ccc(C)cc4C)c(-c4sccc4C)c3c2N)cc1 | x | 23% | 0% | 4%[59 µM] | x | -14%
CCOc1ccc(NC(=O)Cn2c(=O)n(Cc3nc(-c4ccccc4)no3)c(=O)c3ccccc32)cc1 | x | -7% | -6% | -7%[59 µM] | x | -12%
CCSc1nnc(-c2cccc(S(=O)(=O)N(C)C)c2)n1-c1cc(OC)ccc1OC | x | 29% | 13% | u | -2% | -13%
O=Cc1sc(=O)n(Cc2cccc(C(=O)O)c2)c1Cl | -26 | 41%[57 µM] | 2% | u | 30µM* | -17%
Cc1cc(C)c(S(=O)(=O)Nc2cccc3nsnc23)c(C)c1 | 11 | 72% | 19% | 3.2µM* | -9% | 18%
COc1ccccc1OCC(=O)N1CCCC(Nc2ccc(C)c(C)c2)C1 (stereo unspecified) | 10 | -28% | u | x | -14% | u
COc1cccc(N2C(=O)CC(N3CCN(CCN=CC4=C(O)CC(C)(C)CC4=O)CC3)C2=O)c1 (stereo unspecified) | -2 | 35% | -4% | -6% | -5% | -14%
CCOc1ccccc1CNC(=O)c1cc2c(=O)n(Cc3ccccc3)ccc2nc1C | x | 2% | -12% | 3%[59 µM] | x | -17%
Cc1ccc(OCCNC(=O)c2ccc(NC(=O)CC3SC(N4CCCC4)=NC3=O)cc2)cc1 (stereo unspecified) | 2 | 10% | -15% | -6%[59 µM] | -13% | -17%
COc1ccc(SCCN2CCN(CCc3ccccc3)CCC2=O)cc1 | x | 390% | x | x | x | 255%
COc1ccc(NC(=S)NCC(c2cccnc2)N2CCOCC2)cc1 (stereo unspecified) | 1 | 24% | 1% | -6% | -6% | -13%
COCCCNC(=O)c1csc([C@H]2C[C@H](O)[C@@H](CO)O2)n1 | -2 | x | x | x | 0% | x
Cc1cc(C)cc(NC(=O)C2C3C=CC4(O3)C2C(=O)N(CCCN2CCCCC2)C4C(=O)NC2CCCCC2)c1 (stereo unspecified) | 3 | 17% | 0% | u | -10% | -17%
C/C(=N\OC(=O)Nc1ccc(Cl)cc1)c1ccc(F)c(F)c1 | 10 | 31% | -3% | 67% | 1% | 14%
CC(C)(C)C(=O)Cn1ncc(Cl)c(Cl)c1=O | 1 | 46% | 0% | -4% | -14% | -12%
Cc1cc(N2CCC(C(=O)Nc3ccc(F)cc3C)CC2)n2nc(C)c(-c3ccc(Cl)cc3)c2n1 | x | 30% | -5% | 1%[59 µM] | x | 0%
Cc1nn(C)c(C)c1CN(C)C(=O)CCCC(=O)O | 3 | 1% | 6% | 2%[59 µM] | -7% | 50µM*
COc1ccccc1C(=O)NNC(=S)NC(=O)c1ccco1 | -8 | 24% | 7% | 28µM* | -16% | -29%
O=c1cc(CSc2nnnn2-c2ccccc2)[nH]c2[nH]n(-c3ccccc3)c(=O)c12 | u | -16% | u | u | -6% | 89µM*
